Screening results from PubChem BioAssay.
TMEM16A inh: TMEM16A chloride channel inhibitors, primary screen, cell-based, HTS | actives 1.2% (n = 310,000) | normalized B-score (activity score, 25-100; higher = stronger inhibition) at 10 µM | HEK293 TMEM16A/YFP iodide influx fluorescence, ionomycin;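 active = ratio plate-corrected score three or more library SD toward inhibition, starting fluorescence score within five deviations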;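 note: score derived from kinetic fluorescence span divided by baseline fluorescence per well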
KLF5 inhibitor: KLF5 expression inhibitors, primary screen, DLD-1 cells, luminescence; inhibition, % at 5 µM; DLD-1 KLF5 promoter-luciferase reporter; AID 1700, 2009; actives 0.23% (n = 290,000);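 active = inhibition above a per-plate limit of that plate's mean compound inhibition plus 3 SD, cut at about 60% in these data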;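 note: 0% = DMSO wells and 100% = LY294002 at 200 µM; higher means less KLF5 promoter-driven luciferase light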
TMEM16A act: TMEM16A chloride channel activators or potentiators, primary screen, cell-based, HTS; Anoctamin-1 (Mus musculus), Q8BHY3; HEK293 TMEM16A/YFP-H148Q/I152L, iodide quench fluorescence; active compounds read low; B-score at 10 µM; actives 0.3% (n = 340,000);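 active = fluorescence-ratio B-score plate-corrected deviation score at least 3 library SD below zero, with starting fluorescence score within 5 deviations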;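 note: channel opened by trigger with iodide after compound preincubation; score built on the fluorescence ratio of max minus min over baseline; more negative score means more quench and so TMEM16A activation or potentiation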
aSyn 5UTR inh: MLPCN primary screen, SNCA 5' untranslated region; alpha-synuclein 5'UTR reporter, inhibitor activity; inhibition, % (tested at 7.5 µM); actives 0.82% (n = 300,000); AID 1813, 2009; in the data active = inhibition above about 60%; inconclusive = no clear call, values can overlap the other calls;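 note: H4 neuroglioblastoma cells stably carrying SNCA 5'UTR luciferase fusion; 0% = DMSO wells and 100% = positive control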
Jurkat NFkB inh: inhibitors of induced NF-kB luciferase reporter, primary screen, TCR NF-kB activation inhibitor project, cell-based, luminescence, uHTS; Jurkat, PMA/ionomycin-induced NF-kB luciferase reporter; inhibition, % at 4 µM; actives 0.53% (n = 330,000); in the data active = inhibition above about 50%
697 NFkB inh: inhibitors of PMA/ionomycin-induced NF-kB reporter, 697 cells, primary screen, B-cell NF-kB inhibitor project, cell-based, luminescence, uHTS. 697 B-cell NF-kB luciferase reporter, 16 h. inhibition, % at 4 µM. actives 0.33% (n = 330,000). AID 435022, 2010; in the data active = inhibition above about 35%
KLF5 confirm: KLF5 expression inhibitors, confirmation, DLD-1 cells, luminescence; DLD-1 KLF5 promoter firefly luciferase reporter; shares compounds with KLF5 inhibitor; actives 79% (n = 610); inhibition, % at 4 µM;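 active = inhibition above a set limit taken from the earlier primary screen, cut at about 63% in these data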;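 note: 0% = DMSO wells and 100% = LY294002 at 200 µM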
IEC-6 tox: cytotoxicity in rat IEC-6 cells, cytotoxicity control for KLF5 inhibitor project, cell-based, luminescence, triplicate | shares compounds with KLF5 inhibitor | IEC-6 rat intestinal cells, viability luminescence | inhibition, % at 4 µM | actives 56% (n = 610) | AID 1905, 2009; in the data active = inhibition above about 23%;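 note: cells exposed to compounds for 48 hours before viability read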
Active calls of the source: *. Rows were chosen to be rich in hits. Some 2.5% of all compounds tested hit in one or more screens of this group.

For C/C(=N\NC(=O)c1ccccc1NC(=O)c1ccc(Cl)cc1)c1ccncc1 the results were TMEM16A inh inactive, KLF5 inhibitor 65*, TMEM16A act inactive, aSyn 5UTR inh 28, Jurkat NFkB inh 19, 697 NFkB inh -27, KLF5 confirm 107* and IEC-6 tox 67*.
`CCC(C)c1ccc(NC(=S)N2CCN(S(C)(=O)=O)CC2)cc1` (stereo unspecified) gave TMEM16A inh inactive, KLF5 inhibitor -17, TMEM16A act inactive, aSyn 5UTR inh -9, Jurkat NFkB inh -10 and 697 NFkB inh 7.
For CC(C)N1CCc2c(sc(NC(=O)c3ccc([N+](=O)[O-])o3)c2C(N)=O)C1 the results were TMEM16A inh inactive, KLF5 inhibitor 72*, TMEM16A act inactive, aSyn 5UTR inh 104*, Jurkat NFkB inh 39, 697 NFkB inh -8, KLF5 confirm 55 and IEC-6 tox 90*.
O=C1C(=O)N(c2nccs2)C(c2ccccc2)/C1=C(\O)c1ccc2c(c1)OCCO2 (stereo unspecified) was read as TMEM16A inh inactive, KLF5 inhibitor 74*, TMEM16A act inactive, aSyn 5UTR inh 56, Jurkat NFkB inh 3, 697 NFkB inh 26, KLF5 confirm 54 and IEC-6 tox 8.
Screening Cc1cccc(-n2ccnc2SCC(=O)Nc2cccc(S(=O)(=O)NC3=NCCC3)c2)c1C returned TMEM16A act inactive, Jurkat NFkB inh 0 and 697 NFkB inh -40.
Cn1nc(-c2ccc(Cl)cc2)c2cc(C(=O)N3CCN(c4ccccc4)CC3)sc21 was read as TMEM16A inh inactive, KLF5 inhibitor 10, TMEM16A act inactive, aSyn 5UTR inh -65, Jurkat NFkB inh 15 and 697 NFkB inh -3.
`COc1ccc(/C=N\NC(=O)c2c(C)nc3ccc(Br)cn23)cc1` gave TMEM16A inh inactive, KLF5 inhibitor 65*, TMEM16A act inactive, aSyn 5UTR inh inconclusive, Jurkat NFkB inh 44, 697 NFkB inh 10, KLF5 confirm 75* and IEC-6 tox 53*.
For CN1Cc2cc(C(=O)c3cc(Cl)cc(CSc4ncccn4)c3O)cnc2NC1=O the results were TMEM16A inh inactive, KLF5 inhibitor 75*, aSyn 5UTR inh 79*, Jurkat NFkB inh 41, 697 NFkB inh 24, KLF5 confirm 85* and IEC-6 tox 59*.
COc1ccc(/C=C/C(=O)OCC(=O)NC2CCCC2)cc1 was read as TMEM16A act inactive, Jurkat NFkB inh 5 and 697 NFkB inh 8.
`CCOC(=O)c1[nH]c(C)c(C(=O)N2CCc3ccccc32)c1C` gave TMEM16A inh inactive, KLF5 inhibitor 77*, TMEM16A act inactive, aSyn 5UTR inh 90*, Jurkat NFkB inh 48, 697 NFkB inh -6, KLF5 confirm 80* and IEC-6 tox 62*.
`Cc1nnsc1C(=O)N/N=C/c1ccccc1` gave TMEM16A inh inactive, KLF5 inhibitor 14, TMEM16A act inactive, aSyn 5UTR inh 13, Jurkat NFkB inh -11 and 697 NFkB inh 5.
`COc1cc(/C=N/NS(=O)(=O)c2ccc3ccccc3c2)ccc1OCc1ccc(C(=O)O)cc1` gave TMEM16A inh inactive, KLF5 inhibitor 65*, TMEM16A act inactive, aSyn 5UTR inh 84*, Jurkat NFkB inh 42, 697 NFkB inh -20, KLF5 confirm -18 and IEC-6 tox -5.
`CC(=O)Nc1ccc(NC(=O)CSc2n[nH]c(-c3cccs3)n2)cc1` gave TMEM16A inh inactive, TMEM16A act inactive, aSyn 5UTR inh 0, Jurkat NFkB inh 10 and 697 NFkB inh 21.
`CCOC(=O)CN1C2=NCCN2c2ccccc21` gave TMEM16A inh inactive, KLF5 inhibitor 79*, TMEM16A act inactive, aSyn 5UTR inh 13, Jurkat NFkB inh 4, 697 NFkB inh 0, KLF5 confirm 3 and IEC-6 tox 8.
Screening CCCCCCCCCCOC(=O)Cn1c(COc2ccccc2)[n+](C)c2ccccc21 returned TMEM16A inh inactive, KLF5 inhibitor -7, TMEM16A act inactive, aSyn 5UTR inh 7, Jurkat NFkB inh 8 and 697 NFkB inh -3.
For CCOc1ncccc1C(=O)N1CCN(c2cc(Cl)ccc2C)CC1 the results were TMEM16A inh inactive, KLF5 inhibitor 68*, TMEM16A act inactive, aSyn 5UTR inh 57, Jurkat NFkB inh 46, 697 NFkB inh -1, KLF5 confirm 78* and IEC-6 tox 64*.
`O=C(c1cccc(OCc2ccccc2)c1)N1CCOCC1` gave TMEM16A inh inactive, KLF5 inhibitor -11, TMEM16A act inactive, aSyn 5UTR inh -5, Jurkat NFkB inh -9 and 697 NFkB inh 11.
`CC(=O)N1c2c(cc(Br)cc2S(=O)(=O)N2CCCCC2)CC1C` (stereo unspecified) gave TMEM16A inh inactive, KLF5 inhibitor -1, TMEM16A act inactive, aSyn 5UTR inh 9, Jurkat NFkB inh 0 and 697 NFkB inh -14.
`COc1ccc(-c2nn(-c3ccccc3)cc2/C=N/NC(N)=S)cc1OC` gave TMEM16A inh inactive, KLF5 inhibitor 69*, TMEM16A act inactive, aSyn 5UTR inh 90*, KLF5 confirm 71* and IEC-6 tox 59*.
Screening CCCCN(C(=O)CN1C(=O)C2CCCCC2C1=O)c1c(N)n(CCC)c(=O)[nH]c1=O (stereo unspecified) returned TMEM16A inh inactive, TMEM16A act inactive, aSyn 5UTR inh -2, Jurkat NFkB inh 11 and 697 NFkB inh -8.
For COc1cccc(NC(=O)CN(C)C(=O)C23CC4CC(CC(Cl)(C4)C2)C3)c1 the results were TMEM16A act inactive, Jurkat NFkB inh -14 and 697 NFkB inh -33.
Screening CCN1/C(=C\c2ccc3cc(C)ccc3[n+]2CC)Sc2cc(C)c(C)cc21 returned KLF5 inhibitor -14, TMEM16A act inactive and aSyn 5UTR inh 14.
